Experimental data as given in PubChem BioAssay AID1159580 (chemical genetic matrix, 2015).
Several values for one entry are separate records, joined by “and”; a condition that tells them apart may be missing. Equal entries are not always repeated. Hit rate of the full screen: of about 5,500 compounds, about 2,000 (36%) were called active. Inconclusive results (about 18%) are left out. Rule as the data show it: active = normalized growth mostly below about 0.91 (no sharp cut-off); inconclusive = no clear call, values can overlap the other calls; inactive = mostly above about 0.92. The list shows a part of the results.

Experiment: chemical genetic growth profiling, strain panel (AID 1159580);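 also: tested at 20 µM; growth read once vehicle control cultures reached saturation at 30 °C; 1 = growth at the plate median or of vehicle wells; lower values mean less growth of the strain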
Conditions: S. cerevisiae deletion strains, growth OD

Measured: normalized growth

C=CCSCC1Nc2cc(Cl)c(S(N)(=O)=O)cc2S(=O)(=O)N1 (configuration not stated)
inactive: locus YAL013W, strain DEP1, active compounds read low 1.01 | locus YAL021C, strain ccr4, active compounds read low 0.994 | locus YAL026C, strain drs2, active compounds read low 1.01 | locus YAL030W, strain snc1, active compounds read low 1 | locus YBL061C, strain skt5, active compounds read low 1 | locus YBR009C, strain hhf1, active compounds read low 0.995 | locus YBR021W, strain FUR4, active compounds read low 0.991 | locus YBR023C, strain chs3, active compounds read low 1 | locus YBR171W, strain sec66, active compounds read low 1.01 | locus YBR229C, strain ROT2, active compounds read low 1.01 | locus YBR231C, strain swc5, active compounds read low 0.985 | locus YBR279W, strain paf1, active compounds read low 1 | locus YCL011C, strain gbp2, active compounds read low 1 | locus YCL016C, strain dcc1, active compounds read low 0.993 | locus YCL029C, strain bik1, active compounds read low 1.02 | locus YCL061C, strain MRC1, active compounds read low 1 | locus YCL069W, strain vba3, active compounds read low 0.999 | locus YCR088W, strain abp1, active compounds read low 1 | locus YDL005C, strain med2, active compounds read low 0.997 | locus YDL035C, strain GPR1, active compounds read low 1.01 | locus YDL040C, strain nat1, active compounds read low 1 | locus YDL074C, strain BRE1, active compounds read low 1.01 | locus YDL101C, strain DUN1, active compounds read low 1.01 | locus YDL134C, strain PPH21, active compounds read low 1.01 | locus YDL185W, strain tfp1, active compounds read low 1.02 | locus YDL192W, strain arf1, active compounds read low 1.02 | locus YDR001C, strain nth1, active compounds read low 1 | locus YDR069C, strain doa4, active compounds read low 0.997 | locus YDR101C, strain arx1, active compounds read low 1.01 | locus YDR137W, strain rgp1, active compounds read low 1 | locus YDR150W, strain NUM1, active compounds read low 1.01 | locus YDR159W, strain sac3, active compounds read low 0.981 | locus YDR162C, strain NBP2, active compounds read low 1.02 | locus YDR195W, strain ref2 1 | locus YDR297W, strain sur2, active compounds read low 1 | locus YDR318W, strain mcm21, active compounds read low 1.02 | locus YDR334W, strain swr1, active compounds read low 1 | locus YDR335W, strain msn5, active compounds read low 1.01 | locus YDR388W, active compounds read low 1.02 | locus YDR392W, strain spt3, active compounds read low 0.939 | locus YDR502C, strain sam2, active compounds read low 1.03 | locus YEL003W, strain gim4, active compounds read low 1 | locus YEL037C, strain rad23, active compounds read low 1 | locus YEL061C, strain CIN8 (second series), active compounds read low 0.997 | locus YEL061C, strain CIN8, active compounds read low 1 | locus YER015W, strain faa2, active compounds read low 1 | locus YER016W, strain bim1, active compounds read low 1 | locus YER110C, active compounds read low 1.03 | locus YER111C, strain swi4, active compounds read low 1 | locus YER155C, strain BEM2 (second series), active compounds read low 1 | locus YER155C, strain BEM2, active compounds read low 1 | locus YER167W, strain BCK2, active compounds read low 1 | locus YFR010W, strain ubp6, active compounds read low 1.01 | locus YGL078C, strain dbp3, active compounds read low 1.03 | locus YGL086W, strain mad1, active compounds read low 1.01 | locus YGL167C, strain pmr1, active compounds read low 1 | locus YGL173C, strain kem1, active compounds read low 1 | locus YGL227W, strain vid30, active compounds read low 0.99 | locus YGL240W, strain doc1, active compounds read low 0.992 | locus YGL248W, strain PDE1, active compounds read low 1.01 | locus YGL253W, strain hxk2, active compounds read low 0.992 | locus YGR078C, strain PAC10, active compounds read low 1 | locus YGR135W, strain pre9, active compounds read low 1.01 | locus YGR229C, strain SMI1, active compounds read low 1.01 | locus YGR252W, strain gcn5, active compounds read low 1.06 | locus YHR013C, strain ard1, active compounds read low 0.988 | locus YHR027C, strain rpn1, active compounds read low 1.01 | locus YHR030C, strain SLT2, active compounds read low 1 and 1.06 | locus YHR079C, strain IRE1 (second series), active compounds read low 1.02 | locus YHR079C, strain IRE1, active compounds read low 1.06 | locus YHR094C, strain hxt1, active compounds read low 1.02 | locus YHR129C, strain ARP1, active compounds read low 1.02 | locus YHR142W, strain chs7, active compounds read low 0.988 | locus YHR200W, strain rpn10, active compounds read low 1.03 | locus YIL066C, strain RNR3, active compounds read low 1 | locus YIL073C, strain SPO22, active compounds read low 1.08 | locus YIL125W, strain kgd1, active compounds read low 1.02 | locus YIR030C, strain dcg1, active compounds read low 1.03 | locus YJL092W, strain hpr5, active compounds read low 0.995 | locus YJL095W, strain BCK1 (second series), active compounds read low 0.994 | locus YJL095W, strain BCK1, active compounds read low 1 and 1.06 | locus YJL115W, strain asf1, active compounds read low 1 | locus YJL129C, strain trk1, active compounds read low 0.989 | locus YJL134W, strain LCB3, active compounds read low 1.01 | locus YJL154C, strain vps35, active compounds read low 0.999 | locus YJL164C, strain tpk1, active compounds read low 1.01 | locus YJL166W, strain qcr8, active compounds read low 0.998 | locus YJL168C, strain set2, active compounds read low 1.03 | locus YJL187C, strain SWE1 (second series), active compounds read low 1.01 | locus YJL187C, strain SWE1, active compounds read low 1 | locus YJR043C, strain POL32, active compounds read low 1 | locus YJR066W, strain TOR1, active compounds read low 0.991
